From PubChem BioAssay (NCATS) come the findings set out here.

Assay [1] deals with Cytochrome P450 3A4 (Homo sapiens) (UniProt P08684). Briefly: qHTS Assay for Inhibitors and Substrates of Cytochrome P450 3A4 (AID 884). Also: potency is read from the fitted curve at half-maximal effect; nearly all actives have a fitted effect of over 50% in size. An outline of the steps:
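20 nM human CYP3A4 with 25 uM Luciferin-PPXE (at KM) in 200 mM KPO4, preincubated 10 min with compound; NADPH regeneration started a 60 min RT reaction. Luciferin detected by luminescence, normalized to 57 uM ketoconazole as full inhibition.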
Background: qHTS replaces the single test concentration by a dilution series.

The target is the same in assay [2]. Nature of the assay: qHTS Assay for Activators of Cytochrome P450 3A4 (AID 885). Also: nearly all actives have a fitted effect of over 65% in size. Summed up: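 Human CYP3A4 (20 nM) with Luciferin-PPXE at 25 uM (its KM) in 200 mM KPO4; 10 min compound preincubation, then NADPH regeneration and 60 min reaction at RT. Luciferin read by luminescence; normalized to 57 uM ketoconazole full inhibition.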
For assay [3], the target named is Cytochrome P450 2C19 (Homo sapiens) (UniProt P33261). Briefly: qHTS Assay for Inhibitors and Substrates of Cytochrome P450 2C19 (AID 899). Also: nearly all actives have a fitted effect of over 60% in size. Also: potency is read from the fitted curve at half-maximal effect. An outline of the steps:
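Reactions contain 5nM enzyme, 10uM Luciferin-H EGE (KM) and 50mM KPO4; compound preincubates 10 min at 37C, NADPH regeneration starts turnover for 60 min. Luminescence after detection reagent gives activity.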

Assay [4] addresses Cytochrome P450 2D6 (Homo sapiens) (UniProt P10635). Briefly: qHTS Assay for Inhibitors and Substrates of Cytochrome P450 2D6 (AID 891).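 Also: luciferin methyl ether substrate demethylated by CYP2D6 with NADPH regeneration; % is scaled to controls: 0 for no effect and ±100 for the full control effect; nearly all actives have a fitted effect of over 60% in size.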 An outline of the steps:
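Human CYP2D6 (5 nM) with 30 uM Luciferin-ME EGE (at Km) in 100 mM KPO4, compound preincubated 10 min, then NADPH regeneration system for 60 min at room temperature. Luciferin read by luminescence; normalized to 1.43 uM quinidine.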

A number with no mark means an inactive call. Records with an inconclusive call do not appear. Calls of active or inactive are those of the source. Calls follow the shape of the dose curve; as a rule, active = well fitted curve in the direction sought with a large enough effect; inconclusive = small, poorly fitted or top-dose-only effect, or another doubt; inactive = no such curve, though single readings can be large; an effect the other way counts as inactive or inconclusive.

Chain of Cytochrome P450 2C19 (Homo sapiens) (P33261 whole entry, looked up): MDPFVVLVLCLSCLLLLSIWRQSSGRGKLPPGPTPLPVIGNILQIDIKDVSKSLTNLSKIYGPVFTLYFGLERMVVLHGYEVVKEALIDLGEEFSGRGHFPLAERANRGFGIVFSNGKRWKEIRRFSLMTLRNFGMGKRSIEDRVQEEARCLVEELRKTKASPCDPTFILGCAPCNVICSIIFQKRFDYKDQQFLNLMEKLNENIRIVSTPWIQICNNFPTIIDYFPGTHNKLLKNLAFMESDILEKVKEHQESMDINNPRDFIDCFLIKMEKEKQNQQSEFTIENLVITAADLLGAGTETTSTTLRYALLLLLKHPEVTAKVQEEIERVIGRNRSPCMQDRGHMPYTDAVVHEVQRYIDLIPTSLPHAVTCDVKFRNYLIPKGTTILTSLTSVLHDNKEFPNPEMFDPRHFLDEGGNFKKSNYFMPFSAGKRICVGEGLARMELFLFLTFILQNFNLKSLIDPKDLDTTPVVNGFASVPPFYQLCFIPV
Chain of Cytochrome P450 3A4 (Homo sapiens) (P08684 whole entry, looked up): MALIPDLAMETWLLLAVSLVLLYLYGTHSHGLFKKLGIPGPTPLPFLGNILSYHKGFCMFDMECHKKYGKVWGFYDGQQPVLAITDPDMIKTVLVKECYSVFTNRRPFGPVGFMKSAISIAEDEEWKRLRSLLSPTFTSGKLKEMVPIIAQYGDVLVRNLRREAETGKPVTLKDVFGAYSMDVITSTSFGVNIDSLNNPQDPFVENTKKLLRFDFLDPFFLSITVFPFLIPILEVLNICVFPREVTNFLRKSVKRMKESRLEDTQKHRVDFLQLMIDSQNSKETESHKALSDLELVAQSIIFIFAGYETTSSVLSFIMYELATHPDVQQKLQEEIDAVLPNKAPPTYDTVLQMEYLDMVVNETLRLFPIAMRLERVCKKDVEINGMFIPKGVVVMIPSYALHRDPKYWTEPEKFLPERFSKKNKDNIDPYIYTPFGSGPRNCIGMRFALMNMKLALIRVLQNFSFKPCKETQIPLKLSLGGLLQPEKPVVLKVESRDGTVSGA
Chain of Cytochrome P450 2D6 (Homo sapiens) (P10635 whole entry, looked up): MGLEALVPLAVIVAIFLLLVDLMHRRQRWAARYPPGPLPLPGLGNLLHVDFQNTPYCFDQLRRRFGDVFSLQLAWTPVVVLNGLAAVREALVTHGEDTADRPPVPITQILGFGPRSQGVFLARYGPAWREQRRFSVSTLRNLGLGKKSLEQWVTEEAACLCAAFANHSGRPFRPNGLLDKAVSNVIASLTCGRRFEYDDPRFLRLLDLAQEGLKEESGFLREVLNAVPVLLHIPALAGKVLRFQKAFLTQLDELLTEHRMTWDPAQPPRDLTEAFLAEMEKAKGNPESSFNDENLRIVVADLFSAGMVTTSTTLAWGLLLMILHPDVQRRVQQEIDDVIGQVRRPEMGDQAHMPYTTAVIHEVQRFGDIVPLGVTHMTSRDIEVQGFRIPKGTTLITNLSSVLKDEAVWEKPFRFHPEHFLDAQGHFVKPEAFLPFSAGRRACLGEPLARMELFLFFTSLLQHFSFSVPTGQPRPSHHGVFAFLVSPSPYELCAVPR

On to `Cc1ccc(S(=O)(=O)N[C@H]2COC(=O)[C@@H](Cc3ccccc3)NC(=O)[C@@H](C)COC(=O)C/C=C\[C@@H]2C)cc1`, for which the Potency in assay [1] was 3980 nM (active). Also, in assay [2], the activity change, positive = activation is -80.1% [at 11.4 µM]. Further, the Potency result in assay [3] was “inactive”.

With `COCC#Cc1ccc(C2C(C)CCC3C(=O)N4C(CCC(C)C4c4ccc(C#CCOC)cc4)C(=O)N32)cc1` (stereo not drawn), the Potency in assay [1] was 1260 nM (active). In assay [2], the activity change, positive = activation was -65.6% [at 11.4 µM]. In addition, the Potency entry in assay [4] and in assay [3] was “inactive” in each case.

As for `COc1ccc(O[C@H]2C=C[C@@H](c3ccccc3)O[C@H]2CO/N=C2/[C@H]3O[C@@H]3[C@@H](O)[C@H]3[C@H]2CCn2c(=O)n(-c4ccccc4)c(=O)n23)cc1`, the Potency is 3160 nM (active) in assay [1] and 2510 nM (active) in assay [3]. For the same molecule, the activity change, positive = activation in assay [2] was -86.5% [at 11.4 µM].

With `COc1ccc(O[C@H]2C=C[C@@H](c3ccccc3)O[C@H]2COC(=O)CC/C(C)=N\O[C@@H](C)c2cn([C@H]3COC[C@H]3O)nn2)cc1`, the Potency in assay [1] is 3980 nM (active); in assay [3], 2510 nM (active). For the same molecule, the activity change, positive = activation in assay [2] was -77.3% [at 11.4 µM].
